HCMV inh: qHTS Assay for inhibitors of the human cytomegalovirus (HCMV); HFF cells, HCMV-luciferase reporter, 72 h; hits give low values; activity change, negative = inhibition, % at 57.5 µM; hit rate 4.5% among 410,000; AID 1259415, 2018; in the data active = activity change below about -60%; inconclusive = no clear call, values can overlap the other calls; inactive = above about -39%
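Human foreskin fibroblasts infected with luciferase-reporter HCMV at MOI 1 PFU/cell, compounds at two doses. Luciferase measured 72 h post infection; normalized to buffer-only basal and Salinomycin (10uM) controls.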
CHX counter: Cycloheximide Counterscreen for Small Molecule Inhibitors of Shiga Toxin | cell reporter, cycloheximide protein synthesis inhibition counterscreen | max response, % | hit rate 12% among 300,000 | AID 2314, 2010; in the data active = max response mostly above about 13%, no sharp cut-off; inactive = mostly below about 14%; note: read at 38.3 µM for the half of the compounds with a filed dose
HCV inhibitor: qHTS Assay for Inhibitors of Hepatitis C Virus (HCV); Huh7.5.1 HCVcc-Cre infection, luciferase reporter, 44 h; Potency, µM (titrated, usually from 41.8 µM), usual class: inhibitors; hit rate 3.4% among 340,000
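Antiviral activity was scored by luciferase reporter output from cells infected with HCVcc-Cre (~0.5 moi) in presence of compound, 44 h infection period, cells seeded 1,000/well 4 h prior.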
Pf growth 48h: Primary qHTS for delayed death inhibitors of the malarial parasite plastid, 48 hour incubation | hit rate 5.9% among 310,000 | Potency, µM (highest dose often 28.7 µM), actives largely listed as inhibitors | P. falciparum luciferase growth in erythrocytes, 48 h
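Compounds are pin-transferred into medium, infected erythrocytes (2% hematocrit, 0.1% parasitemia final) are added, and plates sit one parasite generation at 37 C in 5% CO2. Detection reagent is then added and luminescence measured.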
Pf growth 96h: Primary qHTS for delayed death inhibitors of the malarial parasite plastid, 96 hour incubation; hit rate 6.9% among 320,000; P. falciparum luciferase reporter growth, 96 h; AID 504834, 2011; Potency, µM (titrated, usually from 28.7 µM), actives largely listed as inhibitors
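P. falciparum expressing integrated firefly luciferase, in erythrocytes at 2% hematocrit, 0.05% parasitemia, incubated with compounds 96 h at 37 C, 5% CO2. Growth inhibition read as loss of luminescence; two-generation exposure targets delayed-death apicoplast inhibitors.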
Shiga toxin inh: A qHTS for Small Molecule Inhibitors of Shiga Toxin; inhibition, % at 38.7 µM; AID 2315, 2010; Vero cells, Shiga toxin protein synthesis inhibition reporter; hit rate 9.2% among 290,000; in the data active = inhibition mostly above about 28%, no sharp cut-off; inactive = mostly below about 43%
A number is an active result; [ ] = dose if it differs, or a comment. Hits are enriched below; roughly 21% of the tested compounds scored in any of these assays. Unless noted, calls come from the whole dose curve; as a rule, active = well fitted inhibition curve with a large enough effect; inconclusive = small, poorly fitted or top-dose-only effect, or another doubt; inactive = no such curve, though single readings can be large or run the other way.

COc1ccc(-c2cc3ccc(O)c(CN4CCC(C)CC4)c3oc2=O)cc1 was read as HCMV inh inactive.
Screening CCOC(=O)c1sc(NC(=O)CNCc2ccccn2)c(C(=O)OCC)c1C returned HCMV inh inactive, CHX counter inactive, HCV inhibitor inactive, Pf growth 48h 1.04µM, Pf growth 96h 0.415µM and Shiga toxin inh inactive.
`C=CCOC(=O)C1=C(C)N=C2SCCC(=O)N2C1/C=C/c1ccccc1` (stereo unspecified) gave HCMV inh -103, CHX counter inactive, HCV inhibitor inconclusive, Pf growth 48h inconclusive, Pf growth 96h inactive[1.15 µM] and Shiga toxin inh inactive.
`CC1(CCc2ccccc2)NC(=O)N(CC(=O)Nc2ccccc2)C1=O` (stereo unspecified) gave HCMV inh inactive, CHX counter 16, HCV inhibitor inactive, Pf growth 48h inactive, Pf growth 96h inactive and Shiga toxin inh inactive.
For NC(=O)c1cc(-c2ccccc2)sc1NC(=O)CN1CCCCC1 the results were HCMV inh inactive, CHX counter 11, HCV inhibitor 13µM, Pf growth 48h inactive, Pf growth 96h inconclusive and Shiga toxin inh inactive.
Screening CCCn1c(SCc2nc(-c3ccc(OC)cc3OC)no2)nnc1-c1ccc(Cl)cc1 returned HCMV inh inactive.
`Cc1ccc(Cn2c(NCCc3ccccc3)nc3c2c(=O)n(C)c(=O)n3C)cc1` gave HCMV inh -69, CHX counter inactive, HCV inhibitor 4µM, Pf growth 48h inconclusive and Shiga toxin inh inactive.
Screening Nc1cc([N+](=O)[O-])ccc1Nc1ccccc1 returned HCMV inh inactive, CHX counter inactive, HCV inhibitor inactive, Pf growth 48h inconclusive, Pf growth 96h inactive and Shiga toxin inh inactive.
`COc1cc(C(CCN2CCOCC2)c2c(OC)cc(OC)c3c(C)cc(=O)oc23)cc(OC)c1OC` (stereo unspecified) gave HCMV inh inactive, CHX counter inactive, HCV inhibitor inactive, Pf growth 48h 13.1µM, Pf growth 96h inconclusive and Shiga toxin inh inactive.
`CCC[C@H]1[C@@H](NS(=O)(=O)c2cccs2)CC[C@@]23CCCN2C(=O)CCC[C@@H]13` gave HCMV inh inactive.
CSCC[C@H](NC(=O)[C@H](Cc1ccc(OS(=O)(=O)O)cc1)NC(=O)[C@@H](N)CC(=O)O)C(=O)NCC(=O)N[C@@H](Cc1c[nH]c2ccccc12)C(=O)N[C@@H](CCSC)C(=O)N[C@@H](CC(=O)O)C(=O)N[C@@H](Cc1ccccc1)C(N)=O was read as CHX counter inactive and Shiga toxin inh inactive.
Screening C=Cn1ccnc1P(=S)(c1ccc(N(C)C)cc1)c1nccn1C=C returned HCMV inh inactive, CHX counter inactive, HCV inhibitor inactive, Pf growth 48h inactive, Pf growth 96h inconclusive and Shiga toxin inh inactive.
`Cc1cccc(C)c1NC(=O)Cn1nnc(C(=O)Nc2ccc(F)cc2F)c1N` gave HCMV inh -64.6, CHX counter inactive, HCV inhibitor inactive, Pf growth 48h inactive, Pf growth 96h inactive and Shiga toxin inh inactive.
CN1C(=O)c2ccccc2Sc2ccc(NC(=O)NCc3ccc(Cl)cc3)cc21 was read as HCMV inh -89.
Cc1ccccc1CNC(=O)c1ccc(NC(=O)c2nsc3ccccc23)cc1 was read as HCMV inh inactive.
Screening CCn1ccc(C(=O)Nc2sc3c(c2C(=O)OC)CCC3)n1 returned HCMV inh inconclusive, CHX counter inactive, HCV inhibitor inconclusive, Pf growth 48h inconclusive, Pf growth 96h 11.7µM and Shiga toxin inh inactive.
Screening Oc1ccc(C2CNCCc3c2cc(O)c(O)c3Cl)cc1 (stereo unspecified) returned HCMV inh inactive, HCV inhibitor inactive, Pf growth 48h inconclusive and Pf growth 96h inactive.
`Fc1ccc(-c2cc3nc(-c4ccccc4)cc(N4CCOCC4)n3n2)cc1` gave HCMV inh inactive, CHX counter inactive, HCV inhibitor inconclusive, Pf growth 96h inactive and Shiga toxin inh inactive.
`CCOC(=O)CSC1=NC(=O)/C(=C\c2ccc(Cl)cc2)S1` gave HCMV inh -94, CHX counter 34, HCV inhibitor inconclusive, Pf growth 48h inactive, Pf growth 96h inactive and Shiga toxin inh 104.
For COc1cc(OC)cc(-c2nnc(SCc3cccc(C(=O)O)c3)o2)c1 the results were HCMV inh inactive, CHX counter inactive, Pf growth 96h inconclusive and Shiga toxin inh inactive.
For CCN1CCN(CCNC(=O)c2ccc(/C=C3/Sc4ccccc4N(Cc4ccccc4C)C3=O)cc2)CC1 the results were HCMV inh -62.6, CHX counter inactive, HCV inhibitor 6.31µM, Pf growth 48h 11.7µM, Pf growth 96h inactive and Shiga toxin inh inactive.
`Cc1cc(C)c(COCc2cc(/C=N/O)c(C)cc2C)cc1/C=N/O` gave HCMV inh inactive, CHX counter inactive, HCV inhibitor inconclusive, Pf growth 96h 10.4µM and Shiga toxin inh inactive.
`Cc1cnc(CN2CCc3c([nH]c4ccccc34)C2CC(C)C)[nH]1` (stereo unspecified) gave HCMV inh inactive, CHX counter inactive, HCV inhibitor inactive, Pf growth 48h 13µM, Pf growth 96h inactive and Shiga toxin inh inactive.
Screening Cc1ccc(C(=O)Nc2cc(Cl)ccc2OC(=O)c2ccc(C)cc2)cc1 returned HCMV inh inactive, CHX counter 36, Pf growth 48h inconclusive, Pf growth 96h 0.47µM and Shiga toxin inh 98.
For Fc1ccc(-c2nc3cnccn3c2NC2CCCC2)cc1 the results were HCMV inh inactive, CHX counter inactive, HCV inhibitor 14µM, Pf growth 48h inactive, Pf growth 96h inactive and Shiga toxin inh inactive.
CCOC(=O)N1CCN(C(=O)c2cc3c(=O)n4ccccc4nc3s2)CC1 was read as HCMV inh inactive, CHX counter inactive, HCV inhibitor inactive, Pf growth 48h inactive, Pf growth 96h inconclusive and Shiga toxin inh inactive.
`COc1ccc(C(=O)N/N=C/c2ccc(SC)cc2)cc1` gave HCMV inh inactive, CHX counter 19.1, HCV inhibitor inconclusive, Pf growth 48h inactive, Pf growth 96h inconclusive and Shiga toxin inh inactive.
Screening Cc1cc(/C=C2\SC(=S)NC2=O)c(C)n1C returned HCMV inh inactive, CHX counter inactive, HCV inhibitor inactive, Pf growth 48h inactive, Pf growth 96h inactive and Shiga toxin inh inactive.
For COc1ccc(Cl)cc1NC(=O)Nc1ccccc1C(N)=O the results were HCMV inh inactive, CHX counter inactive, HCV inhibitor inactive, Pf growth 48h inactive, Pf growth 96h inactive and Shiga toxin inh inactive.
Screening COc1ccc(COc2ccc3ccc(=O)oc3c2)cc1 returned HCMV inh inactive, CHX counter 69.0, HCV inhibitor inactive, Pf growth 48h inactive, Pf growth 96h inactive and Shiga toxin inh 70.2.
`Cc1ccc(C(=O)CCC(=O)O)cc1` gave CHX counter inactive, Pf growth 96h inactive and Shiga toxin inh inactive.
For COc1ccccc1CC(=O)Nc1ccc(-c2noc(COc3ccc(Cl)c(C)c3)n2)cc1 the results were HCMV inh -67, CHX counter inactive, HCV inhibitor inactive, Pf growth 96h inactive and Shiga toxin inh inactive.
